Measurements published in PubChem BioAssay (NCI).
The panel holds about 83,000 compounds, 20% with a hit somewhere; the sample as a whole holds those more often.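 Note: values are percent growth. 100 is the growth of untreated cells, values between 100 and 0 indicate rising inhibition; between -100 and 0 indicates cell death.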 Calls of active or inactive are those of the source. The calls were made as follows: active = growth percent below 10; inactive = the rest.

What was measured:
Experiment in all cases: NCI-60 one-dose screen, 48 h (100 = growth as untreated, 0 = no growth, -100 = all killed)
HCT-15 colon = conditions: 10 µM unless noted
HT29 colon = conditions: 10 µM unless noted
SNB-75 CNS = conditions: 10 µM unless noted
SNB-19 CNS = conditions: 10 µM unless noted
U251 CNS = conditions: 10 µM unless noted
PC-3 prostate = conditions: 10 µM unless noted
SK-MEL-5 melanoma = conditions: 10 µM unless noted
UACC-62 melanoma = conditions: 10 µM unless noted
LOX IMVI melanoma = conditions: 10 µM unless noted
SK-MEL-28 melanoma = conditions: 10 µM unless noted
SK-MEL-2 melanoma = conditions: 10 µM unless noted
EKVX NSCLC = conditions: 10 µM
SN12C renal = conditions: 10 µM unless noted
UO-31 renal = conditions: 10 µM unless noted
TK-10 renal = conditions: 10 µM unless noted
ACHN renal = conditions: 10 µM unless noted
A498 renal = conditions: 10 µM unless noted
CCRF-CEM leukemia = conditions: 10 µM
MOLT-4 leukemia = conditions: 10 µM unless noted
CAKI-1 renal = conditions: 10 µM unless noted

Measured: growth

CC[C@H](Nc1ncnc2nc[nH]c12)c1nc2cccc(NCc3ccc(C(=O)NO)nc3)c2c(=O)n1-c1ccccc1
inactive: HCT-15 colon 97.1% | HT29 colon 66.6% | SNB-19 CNS 26% | U251 CNS 23.6% | PC-3 prostate 23% | SK-MEL-5 melanoma 80.2% | UACC-62 melanoma 20.5% | LOX IMVI melanoma 23.1% | SK-MEL-28 melanoma 57.6% | SK-MEL-2 melanoma 55.6% | EKVX NSCLC 77.1% | SN12C renal 38.9% | UO-31 renal 87.1% | TK-10 renal 58.9% | ACHN renal 97% | A498 renal 54.2% | CCRF-CEM leukemia 19.6% | MOLT-4 leukemia 15%
active: SNB-75 CNS 5.43%

COc1cc2cc3cc4cc(OC)c(OC)cc4c(C)[n+]3cc2cc1OC (tested in a mixture with another compound)
inactive: HCT-15 colon 91.8% | HT29 colon 79.2% | SNB-75 CNS 73.1% | SNB-19 CNS 96.2% | U251 CNS 76.9% | PC-3 prostate 67.8% | SK-MEL-5 melanoma 82.4% | UACC-62 melanoma 84.3% | LOX IMVI melanoma 84.4% | SK-MEL-28 melanoma 116% | SK-MEL-2 melanoma 69.5% | EKVX NSCLC 60.8% | SN12C renal 85.7% | UO-31 renal 59.6% | TK-10 renal 117% | ACHN renal 95.2% | A498 renal 93.6% | CCRF-CEM leukemia 51.8% | MOLT-4 leukemia 40.1%

[2H]c1nc(=Nc2cc(NC(=O)C=C)c(N(C)CCN(C)C)cc2OC)[nH]c(-c2cn(C([2H])([2H])[2H])c3ccccc23)c1[2H]
inactive: SNB-75 CNS 66.9% | SNB-19 CNS 55.8% | U251 CNS 40.9% | PC-3 prostate 50.2% | SK-MEL-5 melanoma 63.5% | LOX IMVI melanoma 39.2% | SK-MEL-28 melanoma 37.5% | SK-MEL-2 melanoma 55.8% | EKVX NSCLC 39.7% | SN12C renal 35.3% | UO-31 renal 24.2% | TK-10 renal 26.8% | ACHN renal 23.3% | A498 renal 36.7% | CCRF-CEM leukemia 18.4% | MOLT-4 leukemia 13.3%
active: HCT-15 colon 1.13% | HT29 colon -3.69% | UACC-62 melanoma -10.7%

CCOC(=O)C1=C(c2ccccc2)NC(=O)NC1CN1C(=O)c2ccccc2C1=O (stereo not drawn)
inactive: HCT-15 colon 115% | HT29 colon 110% | SNB-75 CNS 98.8% | SNB-19 CNS 107% | U251 CNS 102% | PC-3 prostate 100% | SK-MEL-5 melanoma 104% | UACC-62 melanoma 98.5% | LOX IMVI melanoma 110% | SK-MEL-28 melanoma 105% | SK-MEL-2 melanoma 101% | EKVX NSCLC 130% | SN12C renal 107% | UO-31 renal 102% | TK-10 renal 111% | ACHN renal 111% | CAKI-1 renal 105% | CCRF-CEM leukemia 54.4%
active: MOLT-4 leukemia 2.02%

O=C1/C(=C\c2cn(-c3nc(N4CCOCC4)nc(N4CCOCC4)n3)c3ccccc23)c2ccccc2N1c1c(Cl)cccc1Cl
active: SNB-75 CNS 0.936% | A498 renal -43.7%
inactive: HCT-15 colon 64.5% | HT29 colon 73.9% | SNB-19 CNS 69.6% | U251 CNS 53.5% | PC-3 prostate 24.3% | SK-MEL-5 melanoma 83% | UACC-62 melanoma 46.6% | LOX IMVI melanoma 69.8% | SK-MEL-28 melanoma 77.2% | SK-MEL-2 melanoma 74% | EKVX NSCLC 61% | SN12C renal 64.8% | UO-31 renal 24.6% | TK-10 renal 60% | ACHN renal 72.7% | CCRF-CEM leukemia 64.5% | MOLT-4 leukemia 60.5%

COc1ccc2c(c1)/C(=C1/S/C(=N/c3nnc(C)s3)NC1=O)C(=O)N2Cc1ccc(Br)cc1
active: A498 renal 4.62%
inactive: HCT-15 colon 27.5% | HT29 colon 35.4% | SNB-75 CNS 45.7% | SNB-19 CNS 24.7% | U251 CNS 14.3% | PC-3 prostate 21.9% | SK-MEL-5 melanoma 36.3% | UACC-62 melanoma 32.9% | LOX IMVI melanoma 32.1% | SK-MEL-28 melanoma 32.6% | SK-MEL-2 melanoma 25.6% | EKVX NSCLC 31.8% | SN12C renal 43.4% | UO-31 renal 42.6% | TK-10 renal 35% | ACHN renal 36.2% | CCRF-CEM leukemia 21.2% | MOLT-4 leukemia 20.7%

Nc1cc2c(cc1Br)[nH]c(=O)c1ccccc12
inactive: HCT-15 colon 58.3% | HT29 colon 22.4% | SNB-75 CNS 94.3% | SNB-19 CNS 58.6% | U251 CNS 40.3% | PC-3 prostate 42.9% | UACC-62 melanoma 73.4% | LOX IMVI melanoma 25.1% | SK-MEL-28 melanoma 78.4% | SK-MEL-2 melanoma 40.2% | EKVX NSCLC 49.5% | SN12C renal 39.8% | UO-31 renal 48.1% | TK-10 renal 44% | ACHN renal 22.5% | CAKI-1 renal 52.9% | CCRF-CEM leukemia 47.1% | MOLT-4 leukemia 20.9%
active: SK-MEL-5 melanoma 0.102%

O=C(/C=C/c1c[nH]c2ccccc12)c1cc2ccccc2o1
inactive: HCT-15 colon 83.3% | HT29 colon 98.9% | SNB-75 CNS 92% | SNB-19 CNS 96.2% | U251 CNS 98.2% | PC-3 prostate 75.6% | SK-MEL-5 melanoma 102% | UACC-62 melanoma 87.6% | LOX IMVI melanoma 91.7% | SK-MEL-28 melanoma 96.6% | SK-MEL-2 melanoma 105% | EKVX NSCLC 84.4% | SN12C renal 101% | UO-31 renal 60.2% | TK-10 renal 140% | ACHN renal 103% | A498 renal 102% | CCRF-CEM leukemia 36.3% | MOLT-4 leukemia 75.3%

COc1ccc(/C=C2\SC(=O)N(Cc3cc(=O)oc4ccc(OC)cc34)C2=O)cc1
inactive: HCT-15 colon 89.9% | HT29 colon 95.8% | SNB-75 CNS 74.3% | SNB-19 CNS 87% | U251 CNS 98.9% | PC-3 prostate 93.1% | SK-MEL-5 melanoma 87.4% | UACC-62 melanoma 66.3% | LOX IMVI melanoma 85.7% | SK-MEL-28 melanoma 95.1% | SK-MEL-2 melanoma 99.9% | EKVX NSCLC 79.3% | SN12C renal 90.7% | UO-31 renal 70.6% | TK-10 renal 97.8% | ACHN renal 92.7% | A498 renal 93.5% | CCRF-CEM leukemia 77.2% | MOLT-4 leukemia 85.1%

Cc1cc2c(-c3nc4ccccc4[nH]3)c(O)c(O)cc2c(O)c1-c1c(C)cc2c(-c3nc4ccccc4[nH]3)c(O)c(O)cc2c1O
inactive: HCT-15 colon 11.9% | HT29 colon 10.5% | SK-MEL-28 melanoma 19.8%
active: SNB-75 CNS 5.43% | SNB-19 CNS 7.78% | U251 CNS -58.7% | PC-3 prostate 6.02% | SK-MEL-5 melanoma -8.04% | UACC-62 melanoma -16.6% | LOX IMVI melanoma -26.5% | SK-MEL-2 melanoma 7.6% | EKVX NSCLC 8.33% | SN12C renal 9.17% | UO-31 renal -30.6% | TK-10 renal -6.24% | ACHN renal 1.78% | A498 renal -3.57% | CCRF-CEM leukemia 3.98% | MOLT-4 leukemia 2.22%

CC(=O)c1nn(-c2ccc(C)cc2)cc1C(=O)c1cc2c(ccc3ccccc32)oc1=O
inactive: HCT-15 colon 99.3% | HT29 colon 92.4% | SNB-75 CNS 66.4% | SNB-19 CNS 92.6% | U251 CNS 104% | PC-3 prostate 87.9% | SK-MEL-5 melanoma 95.6% | UACC-62 melanoma 78.3% | LOX IMVI melanoma 90.5% | SK-MEL-28 melanoma 96.7% | SK-MEL-2 melanoma 99.7% | EKVX NSCLC 82.3% | SN12C renal 94.3% | UO-31 renal 65.2% | TK-10 renal 144% | ACHN renal 88.1% | A498 renal 124% | CCRF-CEM leukemia 98.4% | MOLT-4 leukemia 102%

CCNc1nnc(COc2ccc(CNC(=O)CCCC/C=C/C(C)C)cc2OC)o1
inactive: HCT-15 colon 96.9% | HT29 colon 105% | SNB-75 CNS 86.2% | SNB-19 CNS 104% | U251 CNS 98.3% | PC-3 prostate 104% | SK-MEL-5 melanoma 102% | UACC-62 melanoma 95% | LOX IMVI melanoma 93.2% | SK-MEL-28 melanoma 104% | SK-MEL-2 melanoma 104% | EKVX NSCLC 96.7% | SN12C renal 104% | UO-31 renal 84.2% | TK-10 renal 107% | ACHN renal 101% | A498 renal 109% | CCRF-CEM leukemia 97.5% | MOLT-4 leukemia 104%

COc1ccccc1Nc1nnc(COc2ccc(CNC(=O)CCCC/C=C/C(C)C)cc2OC)o1
inactive: HCT-15 colon 88.3% | HT29 colon 103% | SNB-75 CNS 94.5% | SNB-19 CNS 94.6% | U251 CNS 102% | PC-3 prostate 84.4% | SK-MEL-5 melanoma 98% | UACC-62 melanoma 81.9% | LOX IMVI melanoma 95.6% | SK-MEL-28 melanoma 98.1% | SK-MEL-2 melanoma 102% | EKVX NSCLC 85% | SN12C renal 105% | UO-31 renal 75.2% | TK-10 renal 103% | ACHN renal 95.7% | A498 renal 103% | CCRF-CEM leukemia 92% | MOLT-4 leukemia 76.7%

COc1ccc(C(O)(c2ccccc2)C(C(=O)O)c2ccccc2)cc1 (stereo not drawn)
inactive: HCT-15 colon 107% | HT29 colon 91.3% | SNB-75 CNS 94.6% | SNB-19 CNS 96.9% | U251 CNS 116% | PC-3 prostate 85.8% | SK-MEL-5 melanoma 102% | UACC-62 melanoma 93.6% | LOX IMVI melanoma 96.7% | SK-MEL-28 melanoma 112% | SK-MEL-2 melanoma 104% | EKVX NSCLC 111% | SN12C renal 100% | UO-31 renal 81.6% | TK-10 renal 105% | ACHN renal 106% | CAKI-1 renal 102% | CCRF-CEM leukemia 102% | MOLT-4 leukemia 102%

Cc1cc2c(-c3nc4ccccc4n3C)c(O)c(O)cc2c(O)c1-c1c(C)cc2c(-c3nc4ccccc4n3C)c(O)c(O)cc2c1O
inactive: HCT-15 colon 78.9% | HT29 colon 25.2% | SNB-75 CNS 69% | SNB-19 CNS 15.4% | U251 CNS 13.5% | PC-3 prostate 27.3% | SK-MEL-5 melanoma 91.3% | UACC-62 melanoma 28.9% | LOX IMVI melanoma 30.4% | SK-MEL-28 melanoma 58.1% | SK-MEL-2 melanoma 37.2% | EKVX NSCLC 56.8% | SN12C renal 35.2% | UO-31 renal 76.3% | TK-10 renal 57.1% | ACHN renal 89.1% | A498 renal 28.5% | CCRF-CEM leukemia 20.5% | MOLT-4 leukemia 26.7%

CCCNC(=O)Oc1ccc(/C(=C(/C)Cc2ccc(OC)cc2)c2ccc(OCCN3CCCCC3)cc2)cc1
inactive: HCT-15 colon 50.2% | HT29 colon 28.9% | SNB-75 CNS 63.6% | SNB-19 CNS 94.1% | U251 CNS 69.9% | PC-3 prostate 77% | SK-MEL-5 melanoma 78.2% | UACC-62 melanoma 97.5% | LOX IMVI melanoma 84.8% | SK-MEL-28 melanoma 100% | SK-MEL-2 melanoma 99.5% | EKVX NSCLC 76.6% | SN12C renal 84.9% | UO-31 renal 60.8% | TK-10 renal 81.1% | ACHN renal 102% | CCRF-CEM leukemia 70.8% | MOLT-4 leukemia 70.9%
